In PubChem BioAssay (NCATS):
Results filed as inconclusive are left out. Activity calls are given as the source filed them. The call rests on the fitted dose curve; in most records, active means well fitted curve in the direction sought with a large enough effect; inconclusive means small, poorly fitted or top-dose-only effect, or another doubt; inactive means no such curve, though single readings can be large; an effect the other way counts as inactive or inconclusive.

Columns and labels:
[1] = system: Zika virus NS2B-NS3 protease; test: Primary screen GU AMC qHTS for Zika virus inhibitors (AID 1347154);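 further: 0% = no-inhibitor control and -100% = no-enzyme control; nearly all actives have a fitted effect of over 70% in size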
Outline: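 Fluorogenic AMC-substrate cleavage by noncovalent NS2B-NS3 protease complex (25 nM, pH 8.0 Tris buffer with Tween 20) followed for 15 minutes at room temperature (~20% conversion). Percent inhibition from ex340/em450 signal change, fitted by 4-parameter Hill equation.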

[2] = biological target: Protein phosphatase 1D (Homo sapiens) (UniProt O15297); test: RapidFire Mass Spectrometry qHTS Assay for Modulators of WT P53-Induced Phosphatase 1 (WIP1) (AID 1347424);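 further: amount of dephosphorylated VEPPL-S-QETFS peptide product formed by WIP1; series mostly up to about 63 µM; plate controls were DMSO wells for no effect and GSK830371 inhibitor control at 10 µM for full effect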
Outline: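 10 nM WIP1 + cpd, 1 h RT; + 2 uM VEPPL-pS-QETFS, 5 min RT; stop 0.5% formic acid; labelled product standard 1 uM; RapidFire MS. Buffer 50 mM Tris pH 7.5, 30 mM MgCl2, 1 mM TCEP.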

[3] = biological target: Protein phosphatase 1D (Homo sapiens) (UniProt O15297); test: Rhodamine-PBP qHTS Assay for Modulators of WT P53-Induced Phosphatase 1 (WIP1) (AID 1347425); further: % of control where 0% means no effect
Outline: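 WIP1 (5 nM final) was preincubated with compound for 1 hour at room temperature. It then dephosphorylated 10 uM VEPPL-pS-QETFS peptide in Tris-HCl pH 7.5 with 30 mM MgCl2. Released Pi was detected by 10 uM Rh-PBP fluorescence (ex 525/em 598 nm) read at 1-min intervals for 11 min, as delta f1 - f0.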

[4] = Primary qHTS for inhibitors of La Crosse Virus (LACV) - induced cell death in SH-SY5Y cells (AID 1508616);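 further: top concentration of the series differs between compounds; 0% = infected DMSO wells and 100% = uninfected DMSO wells; higher means more rescue of cells from virus-induced death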
Outline: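 Protection against LACV-induced cell death is scored in SH-SY5Y cells exposed to compounds and virus (0.01 MOI) for 6 days. Data normalized to virus-infected DMSO wells and virus-free DMSO wells.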

[5] = system: Zika virus NS2B-NS3 protease (unlinked complex); test: Primary screen GU Rhodamine qHTS for Zika virus inhibitors: Unlinked NS2B-NS3 protease assay (AID 1347159); further: on the % scale 0 is the no-effect control and ±100 the full control effect; nearly all actives have a fitted effect of over 60% in size
Outline: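 Noncovalent NS2B hydrophilic domain/NS3 protease complex (25 nM final) in 10 mM Tris-HCl pH 8.0, 0.01% Tween 20, preincubated 15 min with compounds (up to 114 microM), then 1.5 microM Rhodamine110 substrate. Fluorescence change over 15 min fitted to 4-parameter Hill.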

[6] = system: Zika virus NS2B-NS3 protease (linked construct); test: Primary screen NINDS Rhodamine qHTS for Zika virus inhibitors (AID 1347160); further: nearly all actives have a fitted effect of over 55% in size; on activity change, negative = inhibition: on the % scale 0 is the no-effect control and ±100 the full control effect
Outline: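 Purified NS2B-NS3 protease with the NS2B hydrophilic domain joined by a flexible linker (25 nM) in 10 mM Tris-HCl pH 8.0, 0.01% Tween 20, preincubated 15 min at RT with compound; Rhodamine110 peptide substrate 1.5 µM; fluorescence change over 15 min; 4-parameter Hill fit.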

[7] = qHTS to identify inhibitors of the type 1 interferon - major histocompatibility complex class I in skeletal muscle: primary screen against the NCATS Pharmaceutical Collection (AID 1347407);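 further: luminescence of HiBiT knocked into endogenous HLA-B as interferon-induced MHC class I level; on the % scale 0 is the no-effect control and ±100 the full control effect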
Outline: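 Immortalized human myoblasts (C25cl48) with HiBiT knocked into endogenous HLA-B*08:01 were stimulated with 4 ng/ml IFN-beta and treated with compounds (8-point, 1:5, top 46 uM final) for 24 h at 37 C; HiBiT lytic luminescence read.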

[8] = biological target: Lysine-specific demethylase 5B (Homo sapiens) (UniProt Q9UGL1); test: Optimization screen for KDM5B Histone Demethylases FDH coupled qHTS against the LOPAC library (AID 1347166); further: 0% is about no effect
Outline: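 KDM5BDeltaAP (200nM final) preincubated 10 min with compound, then 12.5uM H3K4Me3, 25uM a-ketoglutarate, ascorbate, Fe(II), NAD+ and FDH added; 50mM HEPES pH 7.5, 0.01% Tween-20. NADH fluorescence (340/450 nm) change over 30 min, room temperature.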

[9] = qHTS to identify inhibitors of the type 1 interferon - major histocompatibility complex class I in skeletal muscle: primary screen against the NCATS LOPAC collection (AID 1347405);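 further: lytic HiBiT luminescence reporting HLA-B protein level; on the % scale 0 is the no-effect control and ±100 the full control effect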
Outline: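 Luminescence from HiBiT fused to endogenous HLA-B in CRISPR-engineered human myoblasts served as the read-out. Cells received 4.0 ng/ml IFN-beta plus compound (seven concentrations, 1:4.3 steps, highest 46 uM final) for 24 hrs before lytic detection.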

[10] = qHTS for inhibitors of adenylyl cyclases using a fission yeast platform: a pilot screen against the NCATS LOPAC library (AID 1347410);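 further: plate controls were DMSO vehicle for no effect and DPI positive control for full effect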
Outline: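 S. pombe CHP2027 (AC9-GNAS-PDE4D2) carrying a PKA-repressed fbp1-GFP reporter was exposed to LOPAC compounds (final up to 57 µM) for 18 h at 30C in the dark, in EMM with histidine, lysine and uracil; GFP gain-of-signal read by laser scanning cytometry.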

[11] = Validation qHTS assay for inhibitors of Activation Induced Cytidine Deaminase (AID): UDG Counterscreen signal (AID 1347427); further: 0% is about no effect
Outline: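 Counterscreen read of UDG activity (2 U/mL, 4/3x) in the FRET deamination format with AID (1 uM, 4/3x), DJC20/DJC23 substrates (250 nM, 4x), 4 h at room temperature. NaOH stop, fluorescence at 560 ex/665 em.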

[12] = biological target: Single-stranded DNA cytosine deaminase (Homo sapiens) (UniProt Q9GZX7); test: Validation qHTS assay for inhibitors of Activation Induced Cytidine Deaminase (AID): AID signal (AID 1347429); further: on the % scale 0 is the no-effect control and ±100 the full control effect
Outline: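 Fluorescence at 540 nm excitation and 590 nm emission reports ssDNA cytosine deamination by AID, with UDG in the same well. Compound-treated reactions ran 4 hr at room temperature with DJC20/DJC23 substrate, followed by 30 min NaOH treatment.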

[13] = qHTS to identify inhibitors of the type 1 interferon - major histocompatibility complex class I in skeletal muscle: primary screen against the NCATS Mechanism Interrogation Plate v5.0 (MIPE) Libary (AID 1347411);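 further: plate controls were vehicle for no effect and reference inhibitor for full effect; nearly all actives have a fitted effect of over 65% in size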
Outline: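 Luminescence from HiBiT-tagged endogenous HLA-B*08:01 served as the MHC class I read-out. CRISPR-engineered C25cl48 human myoblasts received 4.0 ng/ml IFN-beta plus compound for 24 hrs, with an 11-point, 1:3 series topping at 46 uM final.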

Chain of Single-stranded DNA cytosine deaminase (Homo sapiens) (Q9GZX7 whole entry, looked up): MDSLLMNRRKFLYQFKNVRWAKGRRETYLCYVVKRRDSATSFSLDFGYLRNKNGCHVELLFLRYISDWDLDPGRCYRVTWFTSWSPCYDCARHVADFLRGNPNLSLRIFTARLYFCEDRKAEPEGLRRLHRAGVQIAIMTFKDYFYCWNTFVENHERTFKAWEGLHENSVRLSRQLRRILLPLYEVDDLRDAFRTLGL
Chain of Lysine-specific demethylase 5B (Homo sapiens) (Q9UGL1 whole entry, looked up): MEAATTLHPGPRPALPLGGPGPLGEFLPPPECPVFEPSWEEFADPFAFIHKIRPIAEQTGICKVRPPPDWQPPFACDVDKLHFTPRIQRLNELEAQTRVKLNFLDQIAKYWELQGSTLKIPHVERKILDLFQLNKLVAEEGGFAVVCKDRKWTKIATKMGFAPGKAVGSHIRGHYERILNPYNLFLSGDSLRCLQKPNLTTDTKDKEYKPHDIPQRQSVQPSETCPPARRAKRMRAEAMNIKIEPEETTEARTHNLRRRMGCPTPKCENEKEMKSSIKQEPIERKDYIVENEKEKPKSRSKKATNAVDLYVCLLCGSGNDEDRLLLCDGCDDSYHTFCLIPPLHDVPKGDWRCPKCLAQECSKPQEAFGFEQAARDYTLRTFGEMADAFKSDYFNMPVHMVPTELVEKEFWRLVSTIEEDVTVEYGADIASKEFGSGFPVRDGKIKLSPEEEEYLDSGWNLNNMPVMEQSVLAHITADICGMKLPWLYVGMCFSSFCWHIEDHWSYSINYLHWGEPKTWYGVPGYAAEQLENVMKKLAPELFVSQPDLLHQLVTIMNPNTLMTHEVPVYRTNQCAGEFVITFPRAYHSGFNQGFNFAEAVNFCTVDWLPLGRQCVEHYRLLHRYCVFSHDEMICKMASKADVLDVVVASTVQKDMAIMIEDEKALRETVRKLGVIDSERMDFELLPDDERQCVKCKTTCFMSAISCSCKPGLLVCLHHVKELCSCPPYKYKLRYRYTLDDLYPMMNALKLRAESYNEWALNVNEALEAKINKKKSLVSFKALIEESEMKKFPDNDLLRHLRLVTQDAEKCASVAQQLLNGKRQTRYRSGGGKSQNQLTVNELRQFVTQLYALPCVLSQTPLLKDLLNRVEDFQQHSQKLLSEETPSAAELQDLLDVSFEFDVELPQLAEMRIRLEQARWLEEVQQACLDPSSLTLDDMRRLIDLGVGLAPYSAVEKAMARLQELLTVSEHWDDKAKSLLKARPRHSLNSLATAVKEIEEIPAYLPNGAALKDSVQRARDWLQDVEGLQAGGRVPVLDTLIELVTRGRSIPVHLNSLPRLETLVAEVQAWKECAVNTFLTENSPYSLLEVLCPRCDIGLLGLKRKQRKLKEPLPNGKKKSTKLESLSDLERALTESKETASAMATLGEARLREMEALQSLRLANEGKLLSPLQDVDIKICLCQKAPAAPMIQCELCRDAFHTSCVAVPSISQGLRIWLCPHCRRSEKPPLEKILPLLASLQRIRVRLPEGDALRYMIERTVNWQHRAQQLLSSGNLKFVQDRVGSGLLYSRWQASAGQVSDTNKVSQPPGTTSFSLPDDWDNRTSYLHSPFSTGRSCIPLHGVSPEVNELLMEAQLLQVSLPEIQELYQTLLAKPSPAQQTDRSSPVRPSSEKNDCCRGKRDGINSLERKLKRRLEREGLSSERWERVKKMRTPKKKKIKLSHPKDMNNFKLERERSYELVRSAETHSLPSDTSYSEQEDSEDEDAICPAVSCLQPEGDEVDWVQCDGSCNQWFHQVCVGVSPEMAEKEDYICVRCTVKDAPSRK
Chain of Protein phosphatase 1D (Homo sapiens) (O15297 whole entry, looked up): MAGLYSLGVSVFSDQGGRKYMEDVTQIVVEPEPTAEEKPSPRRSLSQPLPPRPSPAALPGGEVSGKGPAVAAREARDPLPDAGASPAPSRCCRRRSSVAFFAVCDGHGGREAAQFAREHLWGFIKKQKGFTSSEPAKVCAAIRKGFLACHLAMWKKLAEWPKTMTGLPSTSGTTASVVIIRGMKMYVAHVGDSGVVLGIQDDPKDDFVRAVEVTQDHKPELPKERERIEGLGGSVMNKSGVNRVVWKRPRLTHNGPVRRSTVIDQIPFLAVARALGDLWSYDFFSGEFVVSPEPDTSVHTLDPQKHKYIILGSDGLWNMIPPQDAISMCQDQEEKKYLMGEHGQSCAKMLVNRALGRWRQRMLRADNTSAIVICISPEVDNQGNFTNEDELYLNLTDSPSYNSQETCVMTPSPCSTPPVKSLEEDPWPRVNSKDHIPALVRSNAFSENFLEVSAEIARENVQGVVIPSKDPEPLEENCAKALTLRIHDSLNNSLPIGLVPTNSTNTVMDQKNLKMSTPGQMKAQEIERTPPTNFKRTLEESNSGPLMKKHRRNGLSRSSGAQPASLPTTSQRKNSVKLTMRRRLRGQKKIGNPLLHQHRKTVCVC

C[C@H]1O[C@H](O[C@H]2[C@H](O)[C@@H](O)[C@@H](O[C@H]3[C@H](O)[C@@H](O)[C@H](O)O[C@@H]3CO)O[C@@H]2CO)[C@H](O)[C@@H](O)[C@@H]1N[C@H]1C=C(CO)[C@@H](O)[C@H](O)[C@H]1O
inactive: Potency [1] | outcome [2] | outcome [3] | outcome [4]

Nc1nc2c(ncn2CCC(CO)CO)c(=O)[nH]1
inactive: Potency [5] | Potency [6] | Potency [7] | outcome [2] | outcome [3] | outcome [4]

C[C@](N)(Cc1ccc(O)cc1)C(=O)O
inactive: outcome [8] | Potency [9] | outcome [10] | activity change, negative = inhibition [3] -0.695% [at 4.81 µM] | Potency [11] | Potency [12] | outcome [4]

COc1ccc2[nH]c(S(=O)Cc3ncc(C)c(OC)c3C)nc2n1 (stereo not given)
inactive: Potency [5] | Potency [6] | Potency [13] | outcome [3] | outcome [4]

N=c1c[n+](N2CCOCC2)[n-]o1
inactive: outcome [8] | Potency [9] | outcome [10] | Potency [11] | Potency [12] | outcome [4]

O=C1N=C(O)CN1/N=C/c1ccc(-c2ccc([N+](=O)[O-])cc2)o1
inactive: outcome [8] | Potency [9] | outcome [10] | outcome [2] | outcome [3] | Potency [11] | Potency [12] | outcome [4]

Nc1ccc(S(=O)(=O)Nc2ccccc2)cc1
inactive: Potency [1] | outcome [3] | outcome [4]

CC12CCC(CC1)C(C)(C)O2
inactive: Potency [1] | outcome [3] | outcome [4]

CCN(CC)CCCC(C)Nc1c2ccc(Cl)cc2nc2ccc(OC)cc12 (stereo not given)
inactive: Potency [5] | Potency [6] | outcome [10] | outcome [2] | outcome [3] | Potency [11] | Potency [12] | outcome [4]

Cc1ccc(C(C)C)cc2c(C)ccc1-2
inactive: Potency [7] | outcome [2] | outcome [3] | outcome [4]

CC1(C)S[C@@H]2[C@H](NC(=O)Cc3ccccc3)C(=O)N2[C@H]1C(=O)O (tested in a mixture with another compound)
inactive: Potency [7] | outcome [3] | outcome [4]

Cc1cc2nc3c(=O)[nH]c(=O)nc-3n(C[C@H](O)[C@H](O)[C@H](O)CO)c2cc1C
inactive: outcome [2] | outcome [3] | outcome [4]

COc1ccc(S(=O)(=O)Nc2nnc(CC(C)C)s2)cc1
inactive: Potency [7] | outcome [2] | outcome [3] | outcome [4]

O=c1cc[nH]c(=S)[nH]1
inactive: outcome [3] | outcome [4]

O=C(O)c1ccccc1O
inactive: Potency [7] | outcome [2] | outcome [3] | outcome [4]

CN1CCCCC1CCN1c2ccccc2Sc2ccc(S(C)=O)cc21 (stereo not given)
inactive: Potency [7] | outcome [2] | outcome [3] | outcome [4]

C=CCn1c(=O)n([C@@H]2O[C@H](CO)[C@@H](O)[C@H]2O)c2nc(N)[nH]c(=O)c21
inactive: Potency [7] | outcome [2] | outcome [3] | outcome [4]

OCc1cc(C(O)CNCCCCCCOCCCCc2ccccc2)ccc1O (stereo not given)
inactive: Potency [7] | outcome [2] | outcome [3] | Potency [11] | Potency [12] | outcome [4]

CCC(=O)Nc1ccc(O)cc1
inactive: Potency [7] | outcome [2] | outcome [3] | outcome [4]

CCCOC(=O)c1ccccc1
inactive: Potency [7] | outcome [2] | outcome [3] | outcome [4]

O=C1O[C@H](CO)[C@@H](O)[C@H](O)[C@H]1O
inactive: Potency [7] | outcome [2] | outcome [3]

COc1cc(C)c(Cc2cnc(N)nc2N)cc1OC
inactive: Potency [7] | outcome [3] | outcome [4]

OC[C@H]1O[C@@H](O[C@@H]2[C@@H](CO)O[C@](O)(CO)[C@H]2O)[C@H](O)[C@@H](O)[C@H]1O
inactive: Potency [7] | Potency [13] | outcome [2] | outcome [3]

CNCCCC1c2ccccc2C=Cc2ccccc21
inactive: Potency [9] | Potency [7] | outcome [10] | outcome [2] | outcome [3] | Potency [11] | Potency [12] | outcome [4]

COc1cc2[nH]c(=O)[nH]c(=O)c2cc1OC
inactive: Potency [7] | outcome [2] | outcome [3] | outcome [4]

CCn1cc(C(=O)O)c(=O)c2cnc(N3CCNCC3)nc21
inactive: Potency [7] | outcome [3] | outcome [4]

N[C@@H](CSCCCO)C(=O)O
inactive: Potency [7] | outcome [2] | outcome [3]

CN1[C@@H]2CC[C@H]1CC(OC(=O)C(O)c1ccccc1)C2 (stereo not given in full)
inactive: outcome [2] | outcome [3] | outcome [4]

CC1(C)CO[C@@H](CC(=O)O)CN1
inactive: outcome [2] | outcome [3] | outcome [4]

Nc1ccc(S(=O)(=O)Nc2ccc(Cl)nn2)cc1
inactive: Potency [7] | outcome [2] | outcome [3] | outcome [4]

CC(O)COc1ccccc1 (stereo not given)
inactive: Potency [7] | outcome [2] | outcome [3] | outcome [4]

NS(=O)(=O)c1cc2c(cc1C(F)(F)F)NC(Cc1ccccc1)NS2(=O)=O (stereo not given)
inactive: Potency [7] | outcome [2] | outcome [3] | outcome [4]

CCOC(=O)c1ccc(O)cc1
inactive: Potency [7] | outcome [2] | outcome [3] | outcome [4]

CC(C)(C)NCC(O)COc1ccc(NC(=O)NC2CCCCC2)cc1 (stereo not given)
inactive: Potency [7] | outcome [3] | outcome [4]

CC(O)CN(CCN(CC(C)O)CC(C)O)CC(C)O (stereo not given)
inactive: Potency [7] | outcome [3] | outcome [4]

CN(N=O)C(=O)N[C@@H]1[C@@H](O)[C@H](O)[C@@H](CO)O[C@@H]1O
inactive: Potency [7] | Potency [13] | outcome [2] | outcome [3] | outcome [4]

NC(=O)NC(=O)Cc1ccccc1
inactive: Potency [7] | outcome [2] | outcome [3]

CCCCCCCCCCCCOS(=O)(=O)O
inactive: Potency [7] | outcome [2] | outcome [3] | outcome [4]

CC(=O)O[C@@]12CO[C@@H]1C[C@H](O)[C@@]1(C)C(=O)[C@H](O)C3=C(C)[C@@H](OC(=O)[C@H](O)[C@@H](NC(=O)OC(C)(C)C)c4ccccc4)C[C@@](O)([C@@H](OC(=O)c4ccccc4)[C@H]21)C3(C)C
inactive: outcome [2] | outcome [3]

Oc1ccc(C(O)CNCCCCCCNCC(O)c2ccc(O)c(O)c2)cc1O (stereo not given)
inactive: Potency [7] | outcome [2] | outcome [3] | outcome [4]

O=C(Oc1ccccc1C(=O)O)c1ccccc1O
inactive: Potency [7] | outcome [2] | outcome [3]

O=C(O)COc1nn(Cc2ccccc2)c2ccccc12
inactive: Potency [7] | outcome [2] | outcome [3]

CNCC(O)c1ccc(O)c(O)c1 (stereo not given)
inactive: Potency [9] | Potency [7] | outcome [10] | outcome [2] | outcome [3] | Potency [11] | Potency [12] | outcome [4]
